Assay results reported in PubChem BioAssay AID1159580 (chemical genetic matrix, 2015).
About 2,000 (36%) of roughly 5,500 compounds were called active. Inconclusive results (about 18%) are left out. Rule as the data show it: active = normalized growth mostly below about 0.91 (no sharp cut-off); inconclusive = no clear call, values can overlap the other calls; inactive = mostly above about 0.92. Some of the results follow.

Test: chemical genetic growth profiling, strain panel (AID 1159580);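 also: tested at 20 µM; growth read once vehicle control cultures reached saturation at 30 °C; 1 = growth at the plate median or of vehicle wells; lower values mean less growth of the strain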
Settings: growth OD
[1] = S. cerevisiae deletion strains, locus YDL101C, strain DUN1, stronger effect = lower value
[2] = S. cerevisiae deletion strains, locus YHR030C, strain SLT2, stronger effect = lower value
[3] = S. cerevisiae deletion strains, locus YAL013W, strain DEP1, stronger effect = lower value
[4] = S. cerevisiae deletion strains, locus YBR229C, strain ROT2, stronger effect = lower value
[5] = S. cerevisiae deletion strains, locus YCL061C, strain MRC1, stronger effect = lower value
[6] = S. cerevisiae deletion strains, locus YDL134C, strain PPH21, stronger effect = lower value
[7] = S. cerevisiae deletion strains, locus YDR150W, strain NUM1, stronger effect = lower value
[8] = S. cerevisiae deletion strains, locus YEL061C, strain CIN8, stronger effect = lower value
[9] = S. cerevisiae deletion strains, locus YGR078C, strain PAC10, stronger effect = lower value
[10] = S. cerevisiae deletion strains, locus YHR087W, strain rtc3, stronger effect = lower value
[11] = S. cerevisiae deletion strains, locus YJL187C, strain SWE1, stronger effect = lower value
[12] = S. cerevisiae deletion strains, locus YJR043C, strain POL32, stronger effect = lower value
[13] = S. cerevisiae deletion strains, locus YJR075W, strain HOC1, stronger effect = lower value
[14] = S. cerevisiae deletion strains, locus YLR039C, strain RIC1, stronger effect = lower value
[15] = S. cerevisiae deletion strains, locus YLR058C, strain SHM2 (second series), stronger effect = lower value
[16] = S. cerevisiae deletion strains, locus YLR085C, strain ARP6, stronger effect = lower value
[17] = S. cerevisiae deletion strains, locus YLR262C, strain YPT6, stronger effect = lower value
[18] = S. cerevisiae deletion strains, locus YML094W, strain GIM5, stronger effect = lower value
[19] = S. cerevisiae deletion strains, locus YMR219W, strain ESC1, stronger effect = lower value
[20] = S. cerevisiae deletion strains, locus YMR307W, strain GAS1, stronger effect = lower value
[21] = S. cerevisiae deletion strains, locus YNL153C, strain GIM3, stronger effect = lower value
[22] = S. cerevisiae deletion strains, locus YNL298W, strain CLA4 (second series), stronger effect = lower value
[23] = S. cerevisiae deletion strains, locus YNL322C, strain KRE1, stronger effect = lower value
[24] = S. cerevisiae deletion strains, locus YNR030W, strain Alg12, stronger effect = lower value
[25] = S. cerevisiae deletion strains, locus YPL055C, strain LGE1, stronger effect = lower value
[26] = S. cerevisiae deletion strains, locus YPL241C, strain CIN2, stronger effect = lower value
[27] = S. cerevisiae deletion strains, locus YPR135W, strain CTF4, stronger effect = lower value
[28] = S. cerevisiae deletion strains, locus YGR229C, strain SMI1, stronger effect = lower value

Measured: normalized growth

COCCOc1ccccc1NC(=S)SCCSC(=S)Nc1ccccc1OCCOC
inactive: S. cerevisiae deletion strains, locus YAR019C, strain CDC15, stronger effect = lower value 0.988 | S. cerevisiae deletion strains, locus YBL105C, strain PKC1, stronger effect = lower value 0.978 | S. cerevisiae deletion strains, locus YBR135W, strain CKS1, stronger effect = lower value 0.978 | S. cerevisiae deletion strains, locus YBR136W, strain MEC1, stronger effect = lower value 0.977 | S. cerevisiae deletion strains, locus YBR160W, strain CDC28, stronger effect = lower value 0.979 | S. cerevisiae deletion strains, locus YDL017W, strain CDC7, stronger effect = lower value 0.98 | S. cerevisiae deletion strains, locus YDL028C, strain MPS1, stronger effect = lower value 0.98 | [1] 0.973 | S. cerevisiae deletion strains, locus YDL108W, strain KIN28, stronger effect = lower value 0.97 | S. cerevisiae deletion strains, locus YDL132W, strain cdc53, stronger effect = lower value 0.976 | S. cerevisiae deletion strains, locus YDL214C, strain PRR2, stronger effect = lower value 0.911 | S. cerevisiae deletion strains, locus YDR052C, strain DBF4, stronger effect = lower value 0.981 | S. cerevisiae deletion strains, locus YDR054C, strain cdc34, stronger effect = lower value 0.976 | S. cerevisiae deletion strains, locus YDR226W, strain ADK1, stronger effect = lower value 0.969 | S. cerevisiae deletion strains, locus YDR477W, strain SNF1, stronger effect = lower value 0.955 | S. cerevisiae deletion strains, locus YER123W, strain YCK3, stronger effect = lower value 0.883 | S. cerevisiae deletion strains, locus YER133W, strain GLC7, stronger effect = lower value 0.938 | S. cerevisiae deletion strains, locus YFL009W, strain cdc4, stronger effect = lower value 0.976 | S. cerevisiae deletion strains, locus YFL029C, strain CAK1, stronger effect = lower value 0.981 | S. cerevisiae deletion strains, locus YFR003C, strain YPI1, stronger effect = lower value 0.977 | S. cerevisiae deletion strains, locus YFR019W, strain FAB1, stronger effect = lower value 0.945 | S. cerevisiae deletion strains, locus YFR028C, strain CDC14, stronger effect = lower value 0.988 | S. cerevisiae deletion strains, locus YGR040W, strain KSS1, stronger effect = lower value 0.938 | S. cerevisiae deletion strains, locus YGR052W, strain FMP48, stronger effect = lower value 1 | S. cerevisiae deletion strains, locus YGR092W, strain DBF2, stronger effect = lower value 0.933 | [2] 1.15 | S. cerevisiae deletion strains, locus YHR079C, strain IRE1, stronger effect = lower value 1.03 | S. cerevisiae deletion strains, locus YHR082C, strain KSP1, stronger effect = lower value 1.01 | S. cerevisiae deletion strains, locus YHR205W, strain SCH9, stronger effect = lower value 0.936 | S. cerevisiae deletion strains, locus YIL147C, strain SLN1, stronger effect = lower value 0.97 | S. cerevisiae deletion strains, locus YJL095W, strain BCK1, stronger effect = lower value 1.03 | S. cerevisiae deletion strains, locus YJL128C, strain PBS2, stronger effect = lower value 0.941 | S. cerevisiae deletion strains, locus YJL157C, strain FAR1, stronger effect = lower value 0.924 | S. cerevisiae deletion strains, locus YJR016C, strain ILV3, stronger effect = lower value 0.987 | S. cerevisiae deletion strains, locus YJR066W, strain TOR1 (second series), stronger effect = lower value 0.899 | S. cerevisiae deletion strains, locus YJR066W, strain TOR1, stronger effect = lower value 1.03 | S. cerevisiae deletion strains, locus YKL048C, strain ELM1, stronger effect = lower value 0.944 | S. cerevisiae deletion strains, locus YKL067W, strain YNK1, stronger effect = lower value 0.937 | S. cerevisiae deletion strains, locus YKL101W, strain HSL1, stronger effect = lower value 0.931 | S. cerevisiae deletion strains, locus YKL193C, strain SDS22, stronger effect = lower value 0.985 | S. cerevisiae deletion strains, locus YKL203C, strain TOR2, stronger effect = lower value 1.02 | S. cerevisiae deletion strains, locus YLR113W, strain HOG1, stronger effect = lower value 0.931 | S. cerevisiae deletion strains, locus YLR133W, strain CKI1, stronger effect = lower value 0.947 | S. cerevisiae deletion strains, locus YLR403W, strain SFP1, stronger effect = lower value 0.944 | S. cerevisiae deletion strains, locus YML070W, strain DAK1, stronger effect = lower value 0.902 | S. cerevisiae deletion strains, locus YMR001C, strain CDC5, stronger effect = lower value 0.981 | S. cerevisiae deletion strains, locus YMR205C, strain PFK2 (second series), stronger effect = lower value 0.939 | S. cerevisiae deletion strains, locus YMR277W, strain FCP1, stronger effect = lower value 0.984 | S. cerevisiae deletion strains, locus YNL006W, strain LST8, stronger effect = lower value 0.983 | S. cerevisiae deletion strains, locus YNL020C, strain ARK1, stronger effect = lower value 0.931 | S. cerevisiae deletion strains, locus YNL161W, strain CBK1, stronger effect = lower value 0.984 | S. cerevisiae deletion strains, locus YNL183C, strain NPR1, stronger effect = lower value 1.01 | S. cerevisiae deletion strains, locus YNL207W, strain RIO2, stronger effect = lower value 0.993 | S. cerevisiae deletion strains, locus YNL222W, strain SSU72, stronger effect = lower value 0.972 | S. cerevisiae deletion strains, locus YNL307C, strain MCK1 (second series), stronger effect = lower value 0.946 | S. cerevisiae deletion strains, locus YOL078W, strain AVO1, stronger effect = lower value 0.98 | S. cerevisiae deletion strains, locus YOL136C, strain PFK27, stronger effect = lower value 0.918 | S. cerevisiae deletion strains, locus YOR061W, strain CKA2, stronger effect = lower value 0.92 | S. cerevisiae deletion strains, locus YOR119C, strain RIO1, stronger effect = lower value 0.991 | S. cerevisiae deletion strains, locus YOR231W, strain MKK1, stronger effect = lower value 1 | S. cerevisiae deletion strains, locus YOR329C, strain SCD5, stronger effect = lower value 0.981 | S. cerevisiae deletion strains, locus YPL031C, strain PHO85, stronger effect = lower value 0.949 | S. cerevisiae deletion strains, locus YPL153C, strain RAD53, stronger effect = lower value 0.928 | S. cerevisiae deletion strains, locus YPL204W, strain HRR25, stronger effect = lower value 0.945 | S. cerevisiae deletion strains, locus YPL209C, strain IPL1, stronger effect = lower value 0.978 | S. cerevisiae deletion strains, locus YPL256C, strain CLN2, stronger effect = lower value 0.991 | S. cerevisiae deletion strains, locus YPR025C, strain CCL1, stronger effect = lower value 0.982 | S. cerevisiae deletion strains, locus YPR106W, strain ISR1, stronger effect = lower value 0.98 | S. cerevisiae deletion strains, locus YPR111W, strain DBF20, stronger effect = lower value 0.977 | S. cerevisiae deletion strains, strain NNK1, stronger effect = lower value 0.981 | S. cerevisiae deletion strains, strain TSCII, stronger effect = lower value 0.99

CCOC(=O)c1c(C)csc1N
inactive: [3] 0.99 | [4] 0.999 | [5] 0.996 | [1] 0.998 | [6] 1.01 | [7] 1.01 | [8] 0.987 | [9] 0.983 | [2] 0.98 | [10] 1.01 | [11] 1 | [12] 1.01 | [13] 0.997 | [14] 1 | [15] 1.01 | [16] 0.983 | [17] 1.02 | [18] 0.984 | [19] 1.01 | S. cerevisiae deletion strains, locus YMR263W, strain SAP30, stronger effect = lower value 1.02 | [20] 0.9 | [21] 1 | [22] 0.967 | [23] 0.993 | [24] 0.984 | [25] 1.03 | [26] 0.972 | [27] 1.02

CCOC(=O)Nc1ccc(NCc2ccc(F)cc2)nc1N
inactive: [3] 1.02 | S. cerevisiae deletion strains, locus YAL040C, strain CLN3, stronger effect = lower value 1.01 | S. cerevisiae deletion strains, locus YCL061C, strain MRC1 (second series), stronger effect = lower value 1 | [7] 0.991 | S. cerevisiae deletion strains, locus YDR363W, strain ESC2, stronger effect = lower value 1.02 | S. cerevisiae deletion strains, locus YER002W, strain NOP16, stronger effect = lower value 1 | [28] 1.07 | [13] 1.01 | [20] 0.994 | S. cerevisiae deletion strains, locus YNL128W, strain TEP1, stronger effect = lower value 0.993 | S. cerevisiae deletion strains, locus YNL175C, strain NOP13, stronger effect = lower value 1.01 | S. cerevisiae deletion strains, locus YNL197C, strain WHI3, stronger effect = lower value 1.01 | S. cerevisiae deletion strains, locus YNL224C, strain SQS1, stronger effect = lower value 1.04 | [23] 1.01 | S. cerevisiae deletion strains, locus YOR083W, strain WHI5 (second series), stronger effect = lower value 1.03 | [25] 1.02

CCOC(=O)c1c(-c2ccc(F)cc2)csc1N
inactive: [1] 0.986 | [7] 0.986 | [9] 0.93 | [12] 0.957 | [21] 0.941 | [23] 0.95
active: [3] 0.879 | [4] 0.905 | [5] 0.889 | [6] 0.887 | [8] 0.746 | [28] 0.928 | [2] 0.175 | [10] 0.858 | [11] 0.903 | [13] 0.86 | [14] 0.437 | [15] 0.897 | [16] 0.508 | [17] 0.438 | [18] 0.798 | [19] 0.93 | [22] 0.782 | [24] 0.842 | S. cerevisiae deletion strains, locus YOL006C, strain TOP1, stronger effect = lower value 0.479 | [25] 0.754 | [26] 0.807 | [27] 0.435 | S. cerevisiae strains, strain wild type, stronger effect = lower value 0.82
